Bioassay records (PubChem)
Only some compounds are listed: those with a hit (about 0.39% of all), similar ones and a draw of the others.
AT treatment = potential ataxia-telangiectasia treatment | F2112 A-T fibroblasts, KAP-1 phosphorylation AlphaLISA; neocarzinostatin DNA damage 30 min before lysis | Potency, µM (doses to about 57.5 µM), without a hit: top-dose activation, most hits filed as activators | 0.19% of 320,000 active; further: potency means the concentration at half of the fitted maximal effect; % of control where 0% means no effect; nearly all actives have a fitted effect of over 45% in size
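ATM-like activity read as KAP-1 phosphorylation via AlphaLISA donor/acceptor antibody pairs after lysis and 6 hr at 25C. Cells were ATM-null patient fibroblasts (F2112, hTERT), dosed 60 min, then exposed to the DSB inducer NCS for 30 min.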
Anesthetic bind = binds horse apoferritin like a general anesthetic. Potency, µM (top dose mostly 77.5 µM), inactives show top-dose activity change, negative = displacement, hits mostly inhibitors. 0.074% of 350,000 active. P02791. apoferritin/1-aminoanthracene competitive binding, fluorescence; further: potency means the concentration at half of the fitted maximal effect; on the % scale 0 is the no-effect control and ±100 the full control effect; nearly all actives have a fitted effect of over 20% in size
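Apoferritin-based anesthetic binding model; compound displacement of fluorescent 1-AMA measured as endpoint fluorescence after 10 minutes at room temperature, scaled to free-ligand and complex controls.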
TRPV1 PAM = human TRPV1 potentiation | Q8NER1 | TRPV1-expressing cells, Fluo-8 calcium influx, capsaicin EC20 potentiation | potentiation, % at 8.33 µM | 0.02% of 320,000 active | AID 540277; in the data active means potentiation above about 80%; inconclusive means between about 30% and that limit; further: 0% is about no effect
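Fluo-8 calcium influx in TRPV1-expressing cells, kinetic read (ex 480/em 520 nm). Compound added and read 3 min for agonist activity, followed by capsaicin at EC20 final and 2 min further read for enhancement.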
TRPV1 agonist = agonists of human vanilloid receptor 1 (TRPV1); TRPV1-expressing cells, Fluo-8 calcium influx, agonist mode; activation, % at 8.33 µM; 0.19% of 320,000 active; AID 540275; in the data active means activation above about 80%; inconclusive means between about 30% and that limit; further: 0% is about no effect
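Fluo-8 calcium influx in TRPV1-expressing cells, kinetic read (ex 480/em 520 nm). Compound added and read 3 min for agonist activity, followed by capsaicin at EC20 final and 2 min further read for enhancement.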
CBFb-RUNX1 inh = blocks binding between human CBF-beta and RUNX1. 230,000 tested, under 10 active. Q01196+Q13951. Potency, µM (titrated, usually from 59.8 µM), for the others: at the highest dose activity, negative = inhibition, actives largely listed as inhibitors. AID 1477. AlphaScreen CBFb-His/RUNX1-biotin binding, biochemical; further: % of control where 0% means no effect
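CBFb-His/RUNX1-biotin, 30 nM each, preincubated 20 min RT; compound 15 min RT; Ni + streptavidin beads 50 ng each, 90 min RT; AlphaScreen read.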
An asterisk follows results filed as active; ? = inconclusive; / = no result given; [ ] = dose if it differs, or a comment. Unless noted, the call rests on the fitted dose curve; in most records, active means well fitted curve in the direction sought with a large enough effect; inconclusive means small, poorly fitted or top-dose-only effect, or another doubt; inactive means no such curve, though single readings can be large; an effect the other way counts as inactive or inconclusive.

SMILES	AT treatment	Anesthetic bind	TRPV1 PAM	TRPV1 agonist	CBFb-RUNX1 inh
COc1ccc(CN2CNc3nc4ccccc4n3C2)cc1	/	-17.3%	1.4	1.3	0.8%
CC(C)[C@H](NC(=O)[C@H](CCCCN)NC(=O)[C@@H](NC(=O)[C@@H]1CCCN1C(=O)[C@H](CCCN=C(N)N)NC(=O)[C@H](CCCN=C(N)N)NC(=O)[C@H](CCCCN)NC(=O)[C@H](CCCCN)NC(=O)CNC(=O)[C@@H](NC(=O)[C@@H]1CCCN1C(=O)[C@@H](N)CCCCN)C(C)C)C(C)C)C(=O)N[C@@H](Cc1ccc(O)cc1)C(=O)N1CCC[C@H]1C(=O)O	/	-3.0%	/	/	5.8%
O=C1NC(=Nc2ccc(F)cc2)CS1	1.3%	-2.9%	29.5	-1.2	-1.3%
CNC(=O)c1[nH]nc2c1CCc1cc(OC)ccc1-2	10µM*	-3.0%	-4.3	6.6	/
CCCC[C@@H](C)/C=C(C)/C=C(\C)C(=O)NC1=C[C@@](O)(/C=C/C=C/C=C/C(=O)NC2=C(O)CCC2=O)[C@@H]2O[C@@H]2C1=O	/	?	/	/	-26.8%
CCC(C)Sc1ccc([C@H]2N[C@@](CC(C)C)(C(=O)OC)[C@H]3C(=O)N(C)C(=O)[C@@H]23)cc1 (stereo partly drawn)	-0.7%	/	21.9	27.7	/
COc1cccc(C2=Nn3c(nnc3-c3cc(OC)cc(OC)c3)SC2)c1	/	?	/	/	3.4%
CSc1ncccc1C(=O)Nc1ccc2c(c1)OCCO2	28.2µM*	/	/	/	/
CCN(CC)c1ccc(C(=O)Nc2ccccc2)cc1[N+](=O)[O-]	-8.4%	-22.7%	-12.9	81.9*	8.4%
COc1ccc(NC(=O)c2ccc3c(c2)N(C)CCS3)cc1	-3.4%	168.1%	-27.5	96.6*	/
CC1CC(C)CN(CCCNC(=O)c2cn(C)c3ccc(S(=O)(=O)N4CCCC4)cc3c2=O)C1 (stereo not drawn)	39.8µM*	-0.3%	-1.6	4.9	-2.9%
COC(=O)[C@H]1O[C@@H](c2cc(OC)c(C)c(OC)c2O)[C@H](C)[C@@H](O)[C@H]1C	/	/	/	/	-11.4%
Cc1sc2ncnc(Nc3ccc(O)cc3)c2c1C	-4.8%	-0.8%	/	/	2.0%
CC(O)C#C[Si](C)(C)c1ccccc1 (stereo not drawn)	/	/	/	/	-7.5%
COc1ccc2nc(C)cc(SCC(=O)NNC(=O)COc3ccccc3)c2c1	-4.2%	-2.6%	/	/	2.4%
Cc1ccc(Nc2ncnc3sc(C)c(C)c23)cc1	2.7%	-10.3%	-9.1	87.0*	6.9%
CC(C)C(C(=O)O)N1C(=O)/C(=C/c2ccc(Br)cc2)SC1=S (stereo not drawn)	/	?	/	/	-7.2%
C/C(=N\Nc1ncnc2sc(C)c(C)c12)c1ccccn1	-8.6%	-7.1%	7.4	87.5*	/
CCCCCC(O)c1ccc([C@H]2CCC(=O)[C@@H]2CCCCCCC(=O)O)cc1 (stereo partly drawn)	/	6.2%	/	/	25.6%
CCOC(=O)N1CCC(n2c(SCC(=O)N3CCC(C)CC3)nc3ccccc3c2=O)CC1	5.8%	?	-9.4	81.2*	4.1%
Cc1ccccc1NC(=O)Nc1ccc(C(F)(F)F)cc1	-0.3%	-8.5%	-3.4	?	13.4%
Cc1ccc(OCCNC(=O)Cc2ccc(F)cc2)cc1	-0.2%	-13.8%	-13.5	84.3*	3.8%
O=C(CC(C(=O)O)c1ccc(Cl)cc1)c1ccccc1 (stereo not drawn)	-1.2%	-1.4%	-1.5	-0.2	-1.1%
O=C(Cn1nc(-c2ccccc2)ccc1=O)NCc1ccc(F)cc1	0.4%	?	-5.0	13.6	2.6%
COc1ccc(-c2cc(C(=O)Nc3cccc(Cl)c3)no2)cc1	10µM*	2.7%	-5.8	-0.6	/
CCC(C)c1ccc(NC(=S)NCc2ccccc2OC)cc1 (stereo not drawn)	10.1%	-0.1%	-11.9	83.2*	-1.0%
COc1ccc(-c2oc3cccnc3c2/C=C/c2ccc(OC)c(OC)c2)cc1	28.2µM*	68.5%	-7.0	7.3	/
